JMJD2A Tudor: JMJD2A Tudor domain (human) inhibition | O75164 | AlphaScreen JMJD2A-Tudor / H3K4me3 peptide binding | Potency, µM (top dose mostly 114 µM), most hits filed as inhibitors | 390,000 compounds, 4.4% hits | AID 504339; note: nearly all actives have a fitted effect of over 50% in size
BAZ2B block: blocks human BAZ2B | 360,000 compounds, 4.4% hits | Q9UIF8 | AlphaScreen BAZ2B-H3K14Ac peptide displacement | Potency, µM (series often up to 114 µM), most hits filed as inhibitors; note: nearly all actives have a fitted effect of over 60% in size
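Multi-concentration screen (max 110 uM) measuring displacement of acetylated histone H3 peptide from BAZ2B by AlphaScreen, using 50 nM protein, 50 nM peptide and 10 ug/mL streptavidin donor plus Ni-chelate acceptor beads.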
TDP1 block: TDP1 (human) enzyme inhibition. recombinant TDP1, AlphaScreen DNA substrate cleavage. Potency, µM (titrated, usually from 130 µM), usual class: inhibitors. 350,000 compounds, 0.28% hits; note: nearly all actives have a fitted effect of over 40% in size
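Recombinant E. coli-expressed Tdp1 (1 nM) preincubated with compound 15 min at RT, then 5'-biotin/3'-phosphotyrosine-FITC DNA substrate (15 nM) added for 5 min. AlphaScreen beads (10 ug/ml) added, 10 min RT; tyrosine-FITC cleavage read as signal loss.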
Sfp PPTase inh: blocks B. subtilis Sfp PPTase activity; Biochemical Sfp PPTase activity, qHTS; Potency, µM, most hits filed as inhibitors; 310,000 compounds, 3.5% hits;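 note: the enzyme is Sfp with the accession as filed and its product quenches rhodamine fluorescence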
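Sfp 15 nM + cpd, 15 min RT; start w/ rhodamine-CoA 5 uM, BHQ-2-YbbR 12.5 uM (final); 50 mM Hepes pH 7.6, 10 mM MgCl2, 0.01% NP-40, 0.01% BSA; read 525/598 nm at 0 and 30 min.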
HP1b binding inh: HP1-beta chromodomain-methylated histone interaction inhibition; AlphaScreen HP1-beta / biotin-H3K9me3 peptide binding; P83916; Potency, µM (top dose mostly 114 µM), hits mostly inhibitors; 390,000 compounds, 0.56% hits; note: nearly all actives have a fitted effect of over 70% in size
Target sequence (P83916 whole entry, looked up): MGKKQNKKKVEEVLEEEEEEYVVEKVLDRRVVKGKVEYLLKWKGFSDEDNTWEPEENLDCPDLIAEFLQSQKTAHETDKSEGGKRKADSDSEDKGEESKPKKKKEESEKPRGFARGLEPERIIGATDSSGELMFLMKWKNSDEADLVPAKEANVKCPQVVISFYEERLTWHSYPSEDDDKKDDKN
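HP1-beta protein (50 nM final) preincubated 30 min at room temperature with biotinylated H3(1-18)K9me3 peptide (50 nM) in PBS pH 7.4, 0.01% Tween-20, then compound added for 30 min. AlphaScreen streptavidin donor/nickel chelate acceptor beads (10 ug/mL final), 30 min dark, luminescence read.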
G9a block: G9a (human) methyltransferase inhibition; Q96KQ7; G9a H3K9 monomethylation, AlphaScreen, 2 h; Potency, µM (doses to about 102 µM), most hits filed as inhibitors; 350,000 compounds, 8.8% hits; AID 504332; note: nearly all actives have a fitted effect of over 75% in size
Target sequence (Q96KQ7 913-1193 limits assumed): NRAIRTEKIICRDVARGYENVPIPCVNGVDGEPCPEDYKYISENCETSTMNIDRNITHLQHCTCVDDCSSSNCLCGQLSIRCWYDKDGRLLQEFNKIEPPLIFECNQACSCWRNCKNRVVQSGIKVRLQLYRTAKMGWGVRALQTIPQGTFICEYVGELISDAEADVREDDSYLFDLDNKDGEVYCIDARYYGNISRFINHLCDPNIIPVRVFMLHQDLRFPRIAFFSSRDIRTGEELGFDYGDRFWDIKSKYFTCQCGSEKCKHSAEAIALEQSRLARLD
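Chemiluminescent proximity detection of H3K9 monomethylation, read after 10 min bead incubation in the dark. Reaction: 20 nM G9a, 500 nM biotin-H3K9 peptide, 20 uM SAM cofactor, 2 h, room temperature, following 15 min enzyme-compound preincubation.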
Numbers stand for hits; 0 = inactive; ? = inconclusive; - = not tested or not shown; [ ] = dose if it differs, or a comment. Shown are actives, neighbours in structure and some others; about 12% of the full set was active somewhere. Calls come from the whole dose curve; as a rule, active = well fitted curve in the direction sought with a large enough effect; inconclusive = small, poorly fitted or top-dose-only effect, or another doubt; inactive = no such curve, though single readings can be large; an effect the other way counts as inactive or inconclusive.

SMILES	JMJD2A Tudor	BAZ2B block	TDP1 block	Sfp PPTase inh	HP1b binding inh	G9a block
NNc1nnc(-c2ccccc2)c(-c2ccccc2)n1	?	79.4µM	0	0	0	?
CCOc1ccccc1CN1CCN(Cc2c[nH]c3ccccc23)CC1CCO (stereo unspecified)	0	0	-	0	0	0
Brc1ccc2c(c1)C(c1cccs1)=NNC(c1cccnc1)=N2	0	0	0	0	0	0
COC(=O)[C@H]1O[C@@H](c2cc(OC)c(C)c(OC)c2O)[C@H](C)[C@@H](O)[C@H]1C	-	-	0	0	-	-
N#C/C(C(=O)NCc1ccco1)=C1/SC=C(c2ccccc2)N1c1ccccc1	0	0	0	0	0	15.8µM
COc1ccc(N2C(=O)C(Cl)=C(Nc3c(C)n(C)n(-c4ccccc4)c3=O)C2=O)cc1	?	?	0	44.7µM	0	8.91µM
COc1ccccc1CNc1ccc2c(c1)CCC2	?	0	-	0	0	0[0.501 µM]
Cc1ccc(-n2cc(C(=O)O)c(=O)cc2C)c(C)c1	0	?	0	0	0	50µM
CCOC(=O)c1c(-c2ccccc2)oc2ccc(O)c(CN3CCN(C)CC3)c12	0	0	0	0	0	50.1µM
C=C(C)CSc1nnc([C@@H]2CCCN2)o1	50µM	50µM	0	?	0	?
NNc1cc(C(=O)O)ccc1Cl	25.1µM	?	0	?	?	-
COc1ccc(COC(=O)CNC(=O)C2CCCCC2)cc1F	0	-	0	-	0	-
COCCN(Cc1ccco1)C(=O)C1CCCN(c2ncnc3c2nc2n3CCCCC2)C1 (stereo unspecified)	0	0	0	0	0	0
CCn1c(=S)sc2c(=O)n(-c3ccccc3)c(SC)nc21	0	0	0	?	0	45µM
O=C(COc1ccc2c(c1)OCO2)Nc1nnc(Cc2ccccc2)s1	0	0	-	0	?	18µM
COc1cc(NS(C)(=O)=O)ccc1Nc1c2ccccc2nc2ccccc12	?	?	0	0	0	12µM
CCc1ccc(C(=O)CSc2nc3cc(S(=O)(=O)N4CCOCC4)ccc3n2CC)cc1	0	0	0	?	?	45µM
CCOc1cc(CNS(=O)(=O)c2ccc3c(c2)CC(=O)N3C)cc(OCC)c1OCC	0	0	0	0	0	0
CN1C(=S)SC(C)(NO)C1(C)C (stereo unspecified)	22.4µM	?	-	56.2µM	?	?
O=[N+]([O-])c1ccc(-c2ccc(/C=N/c3c(-c4ccco4)nc4ccccn34)o2)c(Cl)c1	-	?	0	0	-	?
Cc1ccc(S(=O)(=O)N2CCOCC2)cc1NC(=O)Nc1ccc([N+](=O)[O-])cc1	0	-	0	-	0	-
CCC(=O)N1C2=C(c3ccccc3[C@@H]1CC(=O)Nc1ccc3ccccc3c1)[C@@H]1C(=O)N(c3ccccc3)C(=O)[C@@H]1[C@H](C)C2	-	-	0[12.3 µM]	0	-	-
CCc1sc(Nc2cccc(C)c2)nc1-c1cc2cccc(OC)c2oc1=O	0	0	0	-	0	0
COc1ccc(S(=O)(=O)N2CCC(N3CCN(c4ccccc4)CC3)CC2)cc1	-	0	0	0	-	0[0.501 µM]
CN(CCO)c1nc2c(c(=O)n(Cc3ccc(Cl)cc3)c(=O)n2C)n1C	?	0	-	0	0	0
SMILES	JMJD2A Tudor	BAZ2B block	TDP1 block	Sfp PPTase inh	HP1b binding inh	G9a block
COc1ccc(N2CSC3=C(C#N)C(c4cc(OC)ccc4OC)CC(=O)N3C2)c(OC)c1 (stereo unspecified)	22µM	45µM	0	3.2µM	16µM	2.2µM
COc1cc(/C=N\n2nnnc2N)ccc1OCc1ccc(F)cc1	0	0	0	0	0	0
COc1ccc(C(=O)O)cc1S(=O)(=O)N(C)CCc1ccccn1	0	0	-	0	0	0
CC(=O)N1c2ccccc2C(=O)C1N1CCN(c2ccc(Cl)cc2)CC1 (stereo unspecified)	0	0	0	-	0	0
CN(c1ccccc1)c1ccc(/C=N/N2CCOCC2)cc1	44.7µM	50.1µM	0	0	50.1µM	?
CCOc1cccc(C2C(C(=O)c3ccco3)=C(O)C(=O)N2c2nnc(C)s2)c1 (stereo unspecified)	?	?	0	-	0	?
NC(C(=O)O)c1cc(O)cc(O)c1 (stereo unspecified)	-	-	0	?	-	-
Cc1nc2c(C(=O)NCc3ccccc3)c[nH]n2c(=O)c1Cl	0	0	0	0	0	79µM
CN(C)/C(=N\S(=O)(=O)c1ccccc1)c1ccccc1	0	0	0	0	0	0
CCN(CC)S(=O)(=O)c1cccc(C(=O)N/N=C/c2ccc(O)c(O)c2O)c1	?	40µM	0	0	?	1.8µM
Oc1ccc(Nc2nc(N3CCCC3)c3ccccc3n2)cc1	56µM	?	0	0	0	40µM
COCC(=O)N1CCC2(CC1)CN(c1ccc(-c3ccccc3)cc1)C2	-	-	-	0	-	0[12.7 µM]
C/C(=N\Nc1cccc2cccnc12)c1ccccn1	?	?	0	0	?	14µM
CCOC(=O)c1cc2n(c1/N=C/N(C)C)-c1ccccc1C2=O	0	0	-	7.9µM	0	?
C#CCOCCOCCOCCNc1nc(N2CCN(C(=O)CCCCCCCCCCNC(=O)[C@H](CO)n3cc(CCCSC)nn3)CC2)nc(N2CCN(C(=O)CCCCCCCCCCNC(=O)[C@H](CCCCN)n3cc(CCO)nn3)CC2)n1	56.2µM	-	0	-	?	-
O=C(Cn1ncn2c(cc3ccccc32)c1=O)NCCCc1ccccc1	0	0	0	0	0	0
Cc1occc1C(=O)NCc1ccc(C(=O)O)o1	0	0	0	50.1µM	0	0[12.7 µM]
O=C(Nc1nnc(C2=COCCO2)o1)c1ccc(S(=O)(=O)N2CCCCC2)cc1	79.4µM	-	0	0	0	?
COc1ccc(CNc2ncnc3c2[nH]c2ccccc23)cc1	?	0	0	0	0	50µM
COc1cc(OC)c2c(-c3ccccc3)cc(=O)oc2c1C(CC(=O)N1CCN(c2ccccc2)CC1)c1ccc(N(C)C)cc1 (stereo unspecified)	6.31µM	8.91µM	0	0	?	?
CN1CCN(C2=Cc3ccc(Cl)cc3Sc3ccc(F)cc32)CC1	56.2µM	50.1µM	0	?	0	?
COc1nc(/C(N)=N/O)nc(N2CCCCC2)n1	?	?	0	79.4µM	0	?

Compound activity (PubChem BioAssay)
